Reference: PubChem BioAssay
Inconclusive results are not listed. Calls of active or inactive are those of the source.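 The calls were made as follows, unless noted: active = viability at or below 30% in both replicate assays; inconclusive = viability at or below 30% in just one of the two assays; inactive = the rest.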

What was measured:
[1] = Her2 expression decrease, cell viability multiplex – SKBR3 breast tumor cells, AlphaScreen, ATP viability, primary screen (AID 461;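 active = Her2 level under about 52% in both replicate screens, with viability over 70% of control, limit read from the data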;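 as to Her2 level: lower value means less Her2 protein in the cells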;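 as to viability: percent of carrier control wells set as 100% viability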); settings: SKBR3 Her2 protein level, 18-24 h, measured here: SKBR3 viability, ATP luminescence, at 10 µM
[2] = target: Receptor tyrosine-protein kinase erbB-2 (Homo sapiens) (UniProt P04626); test: as above; settings: 18-24 h, at 10 µM, stronger effect = lower value
[3] = reduced viability of SK-BR-3 breast cancer cells – cell-based, 24 h, human, pilot screen (AID 572;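 active = viability at or below 10% of carrier control in both of two separate runs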;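 also: compound exposure lasted between 18 and 24 h rather than exactly 24 h; 100% = carrier-treated control wells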); settings: SK-BR-3 viability, CellTiter-Glo luminescence, at 10 µM, stronger effect = lower value
[4] = HUVEC growth inhibition – cell-based, human, primary screen (AID 575); settings: HUVEC proliferation, CellTiter-Glo luminescence, 72 h; at 10 µM; stronger effect = lower value;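 also: 100% = median of untreated cell wells with 0.1% DMSO on each plate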
[5] = H69AR cell proliferation blockers – human, duplicate replicates, primary screen (AID 580;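 active = viability at or under a set limit in both replicates, limit being median viability minus 3 SD, cut at about 48% in these data, passing the limit was not always enough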;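 also: 100% = mean luminescence of untreated wells and 0% = no signal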); settings: H69AR lung tumor cells viability, ATP luminescence, 72 h; at 10 µM; stronger effect = lower value
[6] = MRP1 drug-resistance reversers in H69AR cells – cell-based, doxorubicin co-treatment, pilot screen (AID 601;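 active = viability loss from added drug above about 55%, and viability with drug at most 40%, in both replicates, limit read from the data, passing the limit was not always enough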); settings: CellTiter-Glo, 72 h, at 10 µM; for differential viability (reversal): stronger effect = higher value
[7] = yeast transport mutant growth inhibition pilot in 384-well plates, post-Golgi transport modulator project (AID 636; in the data active = inhibition above about 31%); settings: absorbance 615 nm, about 18 h, stronger effect = higher value
[8] = growth suppression of yeast trafficking mutant, preliminary HTS, modulators of trafficking downstream of Golgi apparatus project, 1536-format plate, OD 615 nm (AID 637; in the data active = inhibition above about 30%); settings: yeast transport mutant growth, absorbance 615 nm, 18 h; stronger effect = higher value
[9] = S. cerevisiae growth inhibition in permissive medium (OD615), pilot counter-assay for S. cerevisiae lifespan shortening project, permissive growth control (AID 705;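 active = growth inhibition above 25% in both replicates, a cutoff set 3 SD above the mean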); settings: OD615, 24 h, at 10 µM, stronger effect = higher value
[10] = S. cerevisiae growth inhibition in restrictive medium, OD615, pilot screen, restrictive growth control, yeast lifespan reduction project (AID 706;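 active = growth inhibition above a set limit, 3 SD over mean compound inhibition, in both replicates, cut at about 43% in these data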;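 also: modified DeaD lifespan yeast strain shifted to restrictive glucose medium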); settings: OD615, 48 h, at 10 µM, stronger effect = higher value
[11] = doxorubicin toxicity protection in MRP-1 cells – H69AR cells, CellTiter-Glo, duplicate, MRP-1 activator project, pilot screen (AID 807;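 active = viability increase at or above a cutoff of the median across tested compounds plus 3 SD, cut at about 8.5% in these data, passing the limit was not always enough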;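 also: compound pretreatment 18-22 h then 72 h combined with doxorubicin; 0% = doxorubicin alone and 100% = vehicle without doxorubicin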); settings: H69AR viability with doxorubicin, CellTiter-Glo luminescence; at 10 µM; stronger effect = higher value
[12] = viability of HCT116 without oncogenic beta-catenin – human colon tumor cells, pilot screen (AID 823;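 active = cell viability at or below a set limit in both duplicate runs, the limit being the all-compound median minus 4 SD, cut at about 23% in these data, passing the limit was not always enough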;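 also: 0% = wells killed by 20 µM Hyamine and 100% = untreated DMSO cell wells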); settings: HCT116 beta-catenin knockout viability, CellTiter-Glo, 60 h; at 10 µM; stronger effect = lower value
[13] = viability of PTEN-null HCT116 cells – cell-based, HCT116 clonal line, CellTiter-Glo, pilot screen (AID 824;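 active = viability at or below 27.92% in each of two runs, the all-compound median minus 4 SD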;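 also: 0% = 20 µM Hyamine control and 100% = vehicle cell control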); settings: HCT116 PTEN-deleted viability, 60 h, at 10 µM, stronger effect = lower value
[14] = RAM pathway blockade in budding yeast – dse1pr::URA3 reporter, 5-FOA selection, pilot screen (AID 869;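 active = inhibition over a set limit, the all-compound mean plus 3 SD, in both replicate runs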;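 also: 0% = DMSO wells with no growth and 100% = 10 µM 1-NA-PP1 with full growth; RAM network block rescues cells from 5-FOA so hits raise OD615 growth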); settings: S. cerevisiae dse1pr::URA3 5-FOA growth, OD615, 2 d; at 10 µM; stronger effect = higher value; strain carries analog-sensitive mutant Cbk1 kinase
[15] = RAM signaling pathway blockade in yeast – S. cerevisiae, Pdr1DBD-CYC8 efflux-inhibited sensitized strain, primary screen (AID 1298;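 active = RAM network inhibition above 8.4% in each of two replicates, 3 SD over the compound average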;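 also: 0% = DMSO untreated cells without growth and 100% = 10 µM 1-NA-PP1 full growth; higher means more yeast growth rescued from 5-FOA killing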); settings: S. cerevisiae cbk1-as DSE1-URA3 strain, 5-FOA growth OD615, 2 d; at 50 µM; stronger effect = higher value
[16] = H69AR cells + 2 uM doxorubicin, measured here: viability with 2 uM doxorubicin, stronger effect = lower value
[17] = H69AR cells, compound alone cytotoxicity

Chain of Receptor tyrosine-protein kinase erbB-2 (Homo sapiens) (P04626 whole entry, looked up): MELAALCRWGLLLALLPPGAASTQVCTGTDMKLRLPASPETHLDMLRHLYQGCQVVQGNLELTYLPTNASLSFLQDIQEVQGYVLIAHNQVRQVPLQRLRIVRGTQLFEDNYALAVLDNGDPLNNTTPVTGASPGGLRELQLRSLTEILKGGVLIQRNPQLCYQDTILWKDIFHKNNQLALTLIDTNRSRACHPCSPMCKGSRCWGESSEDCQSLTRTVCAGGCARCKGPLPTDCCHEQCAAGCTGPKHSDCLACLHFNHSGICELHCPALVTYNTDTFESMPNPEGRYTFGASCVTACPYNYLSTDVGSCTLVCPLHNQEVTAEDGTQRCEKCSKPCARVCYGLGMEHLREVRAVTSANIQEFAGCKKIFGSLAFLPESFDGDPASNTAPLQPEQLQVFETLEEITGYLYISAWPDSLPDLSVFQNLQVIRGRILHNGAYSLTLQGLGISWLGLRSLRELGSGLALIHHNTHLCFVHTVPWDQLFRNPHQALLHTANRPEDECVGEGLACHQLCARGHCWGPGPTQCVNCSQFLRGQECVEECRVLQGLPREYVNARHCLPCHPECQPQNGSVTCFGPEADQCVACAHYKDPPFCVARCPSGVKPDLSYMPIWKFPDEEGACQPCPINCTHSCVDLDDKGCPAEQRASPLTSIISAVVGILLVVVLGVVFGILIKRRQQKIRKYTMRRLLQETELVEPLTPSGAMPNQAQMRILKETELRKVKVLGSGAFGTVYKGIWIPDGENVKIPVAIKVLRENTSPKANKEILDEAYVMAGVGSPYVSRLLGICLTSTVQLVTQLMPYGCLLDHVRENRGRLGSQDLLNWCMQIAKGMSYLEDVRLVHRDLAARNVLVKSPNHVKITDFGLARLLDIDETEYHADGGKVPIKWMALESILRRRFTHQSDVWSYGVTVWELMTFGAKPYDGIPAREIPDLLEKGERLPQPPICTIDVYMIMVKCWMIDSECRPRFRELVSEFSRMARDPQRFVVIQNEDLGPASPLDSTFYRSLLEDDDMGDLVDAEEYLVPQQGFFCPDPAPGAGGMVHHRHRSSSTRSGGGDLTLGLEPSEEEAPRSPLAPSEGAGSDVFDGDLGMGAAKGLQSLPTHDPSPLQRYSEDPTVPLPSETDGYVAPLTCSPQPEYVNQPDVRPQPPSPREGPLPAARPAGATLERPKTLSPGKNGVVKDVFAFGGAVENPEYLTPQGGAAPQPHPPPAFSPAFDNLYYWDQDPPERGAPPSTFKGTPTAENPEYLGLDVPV

Compound | viability [1] [%] | Her2 level [2] | viability [3] | viability [4] | viability [5] | differential viability (reversal) ([6]; H69AR cells + 2 uM doxorubicin) | viability [6, 16] [%] | viability [6, 17] [%] | inhibition [7] | inhibition [8] | growth inhibition [9] | growth inhibition [10] | viability increase [11] | viability [12] | viability [13] | inhibition [14] | RAM network inhibition [15]
CCOC(=O)c1sc2nc(NC(=O)COc3ccccc3)sc2c1C | 78.5 | 123% (inactive) | 78.5% (inactive) | 74.1% (inactive) | 69.4% (inactive) | -10% (inactive) | 79.5 | 69.4 | 3.72% (inactive) | -0.33% (inactive) | -2.58% (inactive) | -19.8% (inactive) | 1.51% (inactive) | 109% (inactive) | 98.4% (inactive) | 2.67% (inactive) | 0.88% (inactive)
C=C(C)Cn1c(-c2ccccc2)nc2ccccc21 | 80 | 102% (inactive) | 80% (inactive) | 117% (inactive) | 96.1% (inactive) | 0.815% (inactive) | 95.3 | 96.1 | -2.8% (inactive) | -1.45% (inactive) | -10.1% (inactive) | -9.65% (inactive) | -1.92% (inactive) | 80.2% (inactive) | 87.8% (inactive) | 1% (inactive) | 5.93% (inactive)
COc1ccc(N2CCN(C(=O)c3c(-c4ccccc4)noc3C)CC2)cc1 | 91.5 | 108% (inactive) | 91.5% (inactive) | 94.4% (inactive) | 88.1% (inactive) | -4.69% (inactive) | 92.8 | 88.1 | 0.51% (inactive) | 4% (inactive) | -9.57% (inactive) | -10.4% (inactive) | -2.79% (inactive) | 94.4% (inactive) | 90.3% (inactive) | 0.795% (inactive) | 4.5% (inactive)
CCCN(CCC)CCNC(=O)c1cc2c(=O)n(C)c3ccccc3c2n1C | 89 | 98.5% (inactive) | 89% (inactive) | 57.5% (inactive) | 77.1% (inactive) | 13% (inactive) | 64 | 77.1 | -2.53% (inactive) | 1.67% (inactive) | 6.58% (inactive) | 1.31% (inactive) | -6.19% (inactive) | 69.6% (inactive) | 73.4% (inactive) | 1.12% (inactive) | 0.57% (inactive)
CC1CCN(C(=O)CSc2nnc(Cc3cc(=O)[nH]c(=O)[nH]3)n2-c2ccc(Cl)cc2)CC1 | 92.5 | 117% (inactive) | 92.5% (inactive) | 101% (inactive) | 101% (inactive) | 2.73% (inactive) | 98.2 | 101 | -1.54% (inactive) | -4.17% (inactive) | -17.1% (inactive) | -15.4% (inactive) | -0.15% (inactive) | 105% (inactive) | 100% (inactive) | -0.375% (inactive) | 4.41% (inactive)
Oc1ccc(-c2n[nH]c(=S)n2Cc2ccccc2)cc1 | 90.5 | 120% (inactive) | 90.5% (inactive) | 112% (inactive) | 105% (inactive) | 2.54% (inactive) | 102 | 105 | 5.45% (inactive) | -2.83% (inactive) | 5.8% (inactive) | -5.84% (inactive) | -1.84% (inactive) | 101% (inactive) | 91.2% (inactive) | 0.655% (inactive) | -0.9% (inactive)
CC(C)c1ncc(C(O)c2cccc3ccccc23)n1C (stereo not drawn) | 97.5 | 129% (inactive) | 97.5% (inactive) | 113% (inactive) | 87.5% (inactive) | 4.07% (inactive) | 83.5 | 87.5 | -4.68% (inactive) | -5.5% (inactive) | -21.2% (inactive) | -7.64% (inactive) | -0.83% (inactive) | 81.6% (inactive) | 79.1% (inactive) | 1.15% (inactive) | 0.82% (inactive)
Cc1cc(NS(=O)(=O)c2ccccc2)no1 | 114 | 115% (inactive) | 114% (inactive) | 94.5% (inactive) | 90.7% (inactive) | -1.04% (inactive) | 91.7 | 90.7 | -5.33% (inactive) | 2.83% (inactive) | -14.5% (inactive) | -6.42% (inactive) | 0.56% (inactive) | 99.9% (inactive) | 98.5% (inactive) | 1.86% (inactive) | 5.41% (inactive)
CCC1CCCCN1C(=O)CSc1nnc(-c2ccc(OC)cc2)o1 (stereo not drawn) | 98 | 102% (inactive) | 98% (inactive) | 99.8% (inactive) | 87.6% (inactive) | -6.46% (inactive) | 94.1 | 87.6 | -3.6% (inactive) | -9.34% (inactive) | 7.74% (inactive) | 54.4% (active) | -1.66% (inactive) | 95.5% (inactive) | 95.7% (inactive) | 2.38% (inactive) | 1.19% (inactive)
CCOC(=O)/C=C1\CC(=O)Nc2nonc2N1 | 112 | 92.5% (inactive) | 112% (inactive) | 109% (inactive) | 105% (inactive) | 9.69% (inactive) | 95.7 | 105 | -1.73% (inactive) | 0.97% (inactive) | 0.64% (inactive) | 9.22% (inactive) | -2.08% (inactive) | 97.5% (inactive) | 95.3% (inactive) | 0.615% (inactive) | 1.93% (inactive)
COc1cc(C2N3CC4(C)CN2CC(C)(C3)C4)ccc1O (stereo not drawn) | 94 | 123% (inactive) | 94% (inactive) | 105% (inactive) | 104% (inactive) | 11.5% (inactive) | 92.3 | 104 | -0.51% (inactive) | -2% (inactive) | -5.33% (inactive) | 1.65% (inactive) | 0.39% (inactive) | 104% (inactive) | 98% (inactive) | 1.72% (inactive) | 0.39% (inactive)
CCOC(=O)C(CC)Sc1ncnc2nc[nH]c12 (stereo not drawn) | 104 | 106% (inactive) | 104% (inactive) | 103% (inactive) | 101% (inactive) | 13% (inactive) | 88.2 | 101 | 0.13% (inactive) | -7.27% (inactive) | -11% (inactive) | -11.7% (inactive) | -1.92% (inactive) | 97.5% (inactive) | 91.9% (inactive) | 1.79% (inactive) | 2.41% (inactive)
O=C(NCc1ccc2c(c1)OCO2)C1CCC(CNc2c(N3CCCCC3)c(=O)c2=O)CC1 (stereo not drawn) | 92.5 | 106% (inactive) | 92.5% (inactive) | 94% (inactive) | 98.9% (inactive) | 7% (inactive) | 91.9 | 98.9 | 0.64% (inactive) | -2.17% (inactive) | -2.47% (inactive) | 4.78% (inactive) | -2.93% (inactive) | 94.6% (inactive) | 88.9% (inactive) | 1% (inactive) | -0.46% (inactive)
CCOc1ccc(NC(=O)CSc2nnc(COc3c(C)cccc3C)o2)cc1 | 95 | 102% (inactive) | 95% (inactive) | 86.7% (inactive) | 80.6% (inactive) | -5.7% (inactive) | 86.3 | 80.6 | -4.93% (inactive) | -2.83% (inactive) | -9.38% (inactive) | -14.3% (inactive) | -1.9% (inactive) | 98.9% (inactive) | 98.3% (inactive) | 3.71% (inactive) | 8.74% (inactive)
CCN1C(=O)c2ccccc2S(=O)(=O)c2ccc(C(=O)NCc3cccnc3)cc21 | 95.5 | 114% (inactive) | 95.5% (inactive) | 85.6% (inactive) | 91.5% (inactive) | -0.065% (inactive) | 91.6 | 91.5 | 0.93% (inactive) | 8.5% (inactive) | -2.51% (inactive) | -4.21% (inactive) | -2.25% (inactive) | 93.4% (inactive) | 90.4% (inactive) | 0.65% (inactive) | 1.98% (inactive)
CC1CCc2nn(CC(=O)NCCCN3CCOCC3)cc2C1 (stereo not drawn) | 99.5 | 102% (inactive) | 99.5% (inactive) | 85.6% (inactive) | 90.5% (inactive) | 2.46% (inactive) | 88.1 | 90.5 | -3.97% (inactive) | -0.83% (inactive) | 7.55% (inactive) | 6.69% (inactive) | -1.14% (inactive) | 104% (inactive) | 95% (inactive) | 3.4% (inactive) | 1.33% (inactive)
COc1cccc(/C=N/n2cnnc2)c1OCc1ccccc1 | 98 | 104% (inactive) | 98% (inactive) | 93.2% (inactive) | 97.8% (inactive) | 7.02% (inactive) | 90.8 | 97.8 | 0% (inactive) | -0.16% (inactive) | -14.7% (inactive) | -17% (inactive) | -0.6% (inactive) | 107% (inactive) | 98.9% (inactive) | 0.69% (inactive) | -1.19% (inactive)
COc1ccc(C(=O)NCC(=O)NC2=NCCS2)cc1 | 100 | 104% (inactive) | 100% (inactive) | 120% (inactive) | 102% (inactive) | 10.7% (inactive) | 91 | 102 | -4.67% (inactive) | 0.33% (inactive) | -1.83% (inactive) | -4.44% (inactive) | -1.93% (inactive) | 102% (inactive) | 98.1% (inactive) | 1.56% (inactive) | 2.03% (inactive)
Cc1nc2ccccc2c2oc(C(=O)N3CCC(N4CCCCC4)CC3)cc12 | 102 | 104% (inactive) | 102% (inactive) | 75.7% (inactive) | 87.4% (inactive) | 9.3% (inactive) | 78.1 | 87.4 | -2.82% (inactive) | 0.17% (inactive) | -9.32% (inactive) | -4.43% (inactive) | -4.92% (inactive) | 83.9% (inactive) | 79.6% (inactive) | 0.43% (inactive) | 4.3% (inactive)
